Measured values: PubChem BioAssay (NCATS)
Records with an inconclusive call do not appear. Values without a mark were called inactive. Activity calls are given as the source filed them. Calls come from the whole dose curve; as a rule, active = well fitted cell-killing curve with a large enough effect; inconclusive = small, poorly fitted or top-dose-only effect; inactive = flat fitted curve, though single readings scatter.

Assay: qHTS assay to identify small molecule inhibitors of chordoma cells - UCH-2 (AID 1259356)
Conditions: UCH-2 chordoma viability, CellTiter-Glo ATP luminescence, 48 h; series mostly up to 46.1 µM; activity change, negative = inhibition: at the top concentration
% is set by controls: 0 for no effect and ±100 for the full control effect; potency is the fitted concentration of half-maximal effect.

First: COC(F)(F)C(Cl)Cl
Second: CCOC(C)=O
The “activity change, negative = inhibition” value of the first is higher: 16.2% for the first, 2.97% for the second.

First: C=C[C@]1(C)C[C@@H](OC(=O)CSC(C)(C)CNC(=O)[C@H](N)C(C)C)[C@]2(C)[C@H](C)CC[C@]3(CCC(=O)[C@H]32)[C@@H](C)[C@@H]1O
Second: CC(C)(C)NC(=O)[C@@H]1C[C@@H]2CCCC[C@@H]2CN1C[C@@H](O)[C@H](Cc1ccccc1)NC(=O)[C@H](CC(N)=O)NC(=O)c1ccc2ccccc2n1
The “activity change, negative = inhibition” value of the first is higher: 5.26% for the first, 3.9% for the second.

Going from `Nc1ccn([C@H]2CS[C@@H](CO)O2)c(=O)n1` to `CN1C(=O)CN2CCc3ccccc3C2c2cc(Cl)ccc21` (stereo not given), the “activity change, negative = inhibition” value falls from 8.61% to 3.15%.

Going from `C/C1=C2N=C(/C=C3N=C(/C(C)=C4\[N-][C@@](C)([C@@H]5N=C1[C@](C)(CCC(=O)NCC(C)OP(=O)(O)O[C@H]1[C@@H](O)[C@@H](n6cnc7cc(C)c(C)cc76)O[C@@H]1CO)[C@H]5CC(N)=O)[C@@](C)(CC(N)=O)[C@@H]4CCC(N)=O)[C@@](C)(CC(N)=O)[C@@H]\3CCC(N)=O)C(C)(C)[C@@H]/2CCC(N)=O.CC(=O)O.[Co]` (stereo not given in full) to `COc1cc([C@@H]2c3cc4c(cc3[C@@H](O[C@@H]3O[C@@H]5CO[C@@H](C)O[C@H]5[C@H](O)[C@H]3O)[C@H]3COC(=O)[C@H]23)OCO4)cc(OC)c1O`, the “activity change, negative = inhibition” value rises from -11.8% to -1.86%.

First: Clc1cc(Cl)c(OCC#CI)cc1Cl
Second: CCN(CC)CCOc1ccc(-c2nc3cc(Cl)ccc3s2)cc1
The “activity change, negative = inhibition” value of the first is higher: 5.07% for the first, -1.62% for the second.

First: O=C(O)CN(CCN(CC(=O)O)CC(=O)O)CC(=O)O
Second: COc1ccc(CCNC[C@H](O)c2ccc(O)cc2)cc1OC
The “activity change, negative = inhibition” value of the first is higher: 9.06% for the first, 1.27% for the second.

Going from `Cc1ccccc1` to `CC1=C(/C=C/C(C)=C/C=C/C(C)=C/CO)C(C)(C)CCC1`, the “activity change, negative = inhibition” value rises from 5.14% to 8.4%.

For `COc1cc(-c2ccc(-[n+]3nc(-c4ccccc4)nn3-c3ccc([N+](=O)[O-])cc3)c(OC)c2)ccc1-[n+]1nc(-c2ccccc2)nn1-c1ccc([N+](=O)[O-])cc1`, the Potency was 9.2 µM (active).
In the case of `CC[C@@H](C(=O)O)[C@@H]1O[C@@H]([C@@H](C)[C@H](O)[C@H](C)C(=O)[C@H](CC)[C@H]2O[C@]3(C=C[C@@H](O)[C@]4(CC[C@@](C)([C@H]5CC[C@](O)(CC)[C@H](C)O5)O4)O3)[C@H](C)C[C@@H]2C)[C@@H](C)C[C@@H]1C`, the Potency is reported as 8.2 µM (active).
In the case of `C[C@]12O[C@H](C[C@]1(O)CO)n1c3ccccc3c3c4c(c5c6ccccc6n2c5c31)CNC4=O`, the Potency is reported as 10.3 µM (active).

First: Cc1cc(C(=O)NNCc2ccccc2)no1
Second: Cc1cc(/C=C/c2ccc3cc(N(C)C)ccc3[n+]2C)c(C)n1-c1ccccc1
The “activity change, negative = inhibition” value of the first is higher: 3.83% [at 20.6 µM] for the first, 3.04% [at 20.6 µM] for the second.

In the case of `CO[C@H]1C[C@H](O[C@H]2[C@H](C)[C@@H](O[C@@H]3O[C@H](C)C[C@H](N(C)C)[C@H]3OC(C)=O)[C@@H](C)C[C@]3(CO3)C(=O)[C@H](C)[C@@H](OC(C)=O)[C@@H](C)[C@@H](C)OC(=O)[C@@H]2C)O[C@@H](C)[C@@H]1OC(C)=O`, the “activity change, negative = inhibition” value is reported as 6.09% [at 20.6 µM].
